Experiment [1] in a line: S16 Schwann cell viability assay (CellTiter-Glo assay) (AID 624031). Further: nearly all actives have a fitted effect of over 70% in size. Further: potency means the concentration at half of the fitted maximal effect. Put shortly: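 Parental S16 cells, 24 h compound, 37 °C. ATP-luminescence viability; DMSO = 0% activity, empty wells as reference; curves classified by fit quality and efficacy.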
Experiment [2] in a line: S16 Schwann cell PMP22 intronic element beta-lactamase assay (AID 624044; calls by dose curve; further: nearly all actives have a fitted effect of over 15% in size; further: potency means the concentration at half of the fitted maximal effect). Put shortly: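 Rat S16 Schwann cells with beta-Lac driven by a PMP22 intronic element, compound-treated 24 h at 37 °C. LiveBLAzer FRET B/G read: 460 nm normalized to potassium clavulanate vs DMSO; 535 nm FRET as viability; concentration-effect curves classified.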
A further experiment has as its system CP215. Put plainly: qHTS profiling for inhibitors of Plasmodium falciparum proliferation (AID 504749). Further: nearly all actives have a fitted effect of over 60% in size. Further: potency means the concentration at half of the fitted maximal effect. To be noted: P. falciparum in erythrocytes, SYBR Green DNA, 72 h; series mostly up to 28.7 µM. Put shortly: (§1)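 P. falciparum-infected erythrocytes (0.3% parasitemia, 2.5% hematocrit final) were exposed to compounds for 72 h at 37 C in 5% CO2, then lysed with SYBR Green buffer overnight at room temperature; parasite DNA fluorescence was normalized to artemisinin and DMSO controls.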
(In general: Quantitative high-throughput screening tests each substance at several concentrations.)

The next experiment relates to CP260. The experiment is described as above. The conditions noted are these: P. falciparum in erythrocytes, SYBR Green DNA, 72 h; series mostly up to 28.7 µM. Put shortly: as §1
For the next experiment, the system named is DIV14. The description is as above. The conditions noted are these: P. falciparum in erythrocytes, SYBR Green DNA, 72 h; series mostly up to 28.7 µM. Put shortly:
as §1

A further experiment has as its system DIV17. The experiment is described as above. To be noted: P. falciparum in erythrocytes, SYBR Green DNA, 72 h; series mostly up to 28.7 µM. Put shortly:
as §1

The next experiment concerns ICS. The description is as above. The conditions noted are these: P. falciparum in erythrocytes, SYBR Green DNA, 72 h; series mostly up to 28.7 µM. Put shortly:
as §1

In a further experiment the test system is W2. The experiment is described as above. To be noted: P. falciparum in erythrocytes, SYBR Green DNA, 72 h; series mostly up to 28.7 µM. Put shortly: as §1
The test system of the next experiment is CP256. The description is as above. To be noted: P. falciparum in erythrocytes, SYBR Green DNA, 72 h; series mostly up to 28.7 µM. Put shortly: as §1
Experiment [3] in a line: Confirmation and Secondary Assay for Modulators of Hemoglobin Beta Chain Splicing at IVS2 705 locus (AID 930).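 Further: HeLa cells stably expressing the EGFP-705 splicing reporter; GFP fluorescence per well restored by corrected splicing of the IVS2-705 intron in EGFP.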 Put shortly:
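Fluorescence gain (488 nm laser, 500-520 nm PMT) reflects restored correct splicing of a mutant IVS2-705 intron inside EGFP in stably transfected HeLa cells after 2-day compound treatment.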

Inconclusive results are not listed. Active and inactive are the calls of the source. Unless noted, the call rests on the fitted dose curve; in most records, active means well fitted curve in the direction sought with a large enough effect; inconclusive means small, poorly fitted or top-dose-only effect, or another doubt; inactive means no such curve, though single readings can be large; an effect the other way counts as inactive or inconclusive. Numbered stars: 1 amine (or outer) side, 2 acyl side, 3 side chain; on linkers, the order of the positions; unused ones are H or OH. Bridge positions count the residues as written; N and C are the ends. Square brackets hold non-standard residues; d marks the D form. Peptide text beside a SMILES is read from it. * marks the point of attachment. ξ: configuration not given here. ΔAla(Z-3-ureido) = NC(=O)N/C=C(\N)C(=O)O; ξDab(CH2SO3H) = NC(CCNCS(=O)(=O)O)C(=O)O; X2 = NC1=NC(O)CC(C(N[*:1])C(=O)[*:2])N1; X1 = NC1=NCCC(C(N[*:1])C(=O)[*:2])N1; Heptanoyl(6-Me) = CC(C)CCCCC(=O)*; ξβ3hOrn = NCCCC(N)CC(=O)*; Orn = NCCC[CH](N)C(=O)O; Dab = NCC[CH](N)C(=O)O; Dap = NC[CH](N)C(=O)O

As to `Cn1cc(O)nc1NC(=O)Nc1cccc(Cl)c1`, the Potency result (in [1]; in experiment [2]; in the experiment on CP215; with CP260; in the experiment on DIV14; in the experiment on DIV17) was “inactive” throughout. Moreover, the Potency entry in the experiment with ICS and with W2 was “inactive” each time.

On to `CC(C)C(NC(=O)C(CC(=O)O)NC(=O)C(CCCCN)NC(=O)C(N)CCCN=C(N)N)C(=O)NC(Cc1ccc(O)cc1)C(=O)O` (stereo unspecified) (H-RKDVY-OH; configuration not given here), for which the Potency result (in experiment [1]; in [2]; in the experiment on CP215; in the experiment with CP256; with DIV14; in the experiment with DIV17) was “inactive” throughout. The Potency entry in the experiment on ICS and with W2 was “inactive” throughout.

On to `NCCCC(N)CC(=O)NCC1NC(=O)C(CO)NC(=O)C(N)CNC(=O)C(C2CCN=C(N)N2)NC(=O)/C(=C/NC(N)=O)NC1=O` (stereo not drawn) (H-[Dap]S[Dap](ξβ3hOrn)[ΔAla(Z-3-ureido)][X1]; lactam 1-C; configuration not given here), for which the Potency entry (in [1]; in experiment [2]; in the experiment with CP215; in the experiment with CP256; with CP260; with DIV14) was “inactive” each time. In addition, the Potency entry in the experiment on DIV17, with ICS and with W2 was “inactive” throughout.

Regarding `CC(C)CC(NC(=O)C(COC(C)(C)C)NC(=O)C(Cc1ccc(O)cc1)NC(=O)C(CO)NC(=O)C(Cc1c[nH]c2ccccc12)NC(=O)C(Cc1cnc[nH]1)NC(=O)C1CCC(=O)N1)C(=O)NC(CCCN=C(N)N)C(=O)N1CCCC1C(=O)NNC(N)=O` (stereo unspecified), the Potency result (in experiment [1]; in the experiment with CP215; in the experiment with CP256; with DIV14; with DIV17; with ICS) was “inactive” each time. Also, the Potency entry with W2 was “inactive”.

For `NCCCC(N)CC(=O)NC1CNC(=O)C(C2CC(O)N=C(N)N2)NC(=O)/C(=C/NC(N)=O)NC(=O)C(CO)NC(=O)C(CO)NC1=O` (stereo not drawn) (ξβ3hOrn-[Dap]SS[ΔAla(Z-3-ureido)][X2]; lactam 1-C; configuration not given here), the Potency entry (in [1]; in [2]; in the experiment with CP256; in the experiment with CP260; in the experiment with W2) was “inactive” throughout.

As to `CCC(Oc1ccccc1)C(=O)NC1C(=O)N2C1SC(C)(C)C2C(=O)O` (stereo unspecified), the Potency result (in experiment [1]; in experiment [2]; with CP215; in the experiment with CP256; in the experiment with CP260; in the experiment with DIV17) was “inactive” in each case. The Potency entry in the experiment with ICS and in the experiment with W2 was “inactive” throughout.

In the case of `O=C(OCC1OC(OC(=O)c2cc(O)c(O)c(OC(=O)c3cc(O)c(O)c(O)c3)c2)[C@@H](OC(=O)c2cc(O)c(O)c(OC(=O)c3cc(O)c(O)c(O)c3)c2)C(OC(=O)c2cc(O)c(O)c(OC(=O)c3cc(O)c(O)c(O)c3)c2)C1OC(=O)c1cc(O)c(O)c(OC(=O)c2cc(O)c(O)c(O)c2)c1)c1cc(O)c(O)c(OC(=O)c2cc(O)c(O)c(O)c2)c1` (stereo partly specified), the Potency is 20.3 µM (active) in [1]; 22.4 µM (active) in experiment [2]; 3.79 µM (active) in the experiment with CP215; 3.55 µM (active) in the experiment on CP256; 3.55 µM (active) with CP260; 3.79 µM (active) with DIV14. For the same molecule, the Potency in the experiment with DIV17 was 2.69 µM (active); in the experiment on ICS it was 2.51 µM (active); with W2, 1.51 µM (active).

As for `COc1ccc(-c2nc3ccc(C4=C(C)CC(=O)NN4)cc3[nH]2)cc1`, the Potency entry (in experiment [2]; with CP260) was “inactive” in each case.

As for `CCOC(=O)C(CS)NCCN[C@@H](CS)C(=O)OCC` (stereo partly specified), the Potency entry (in experiment [1]; in [2]; in the experiment with CP215; in the experiment on CP256; with CP260; in the experiment with DIV14) was “inactive” each time. Moreover, the Potency entry in the experiment with DIV17, in the experiment with ICS and with W2 was “inactive” in each case.

For `O=C(O)c1ccccc1-c1c2cc(Br)c(=O)c(Br)c-2oc2c(Br)c(O)c(Br)cc12`, the Potency result (in experiment [2]; with CP215; in the experiment with CP256; in the experiment with CP260; in the experiment with DIV14; with DIV17) was “inactive” throughout. Besides, the Potency entry in the experiment on ICS is “inactive”.

In the case of `CC(C)CC1NC(=O)C(CCCN)NC(=O)C(C(C)C)NC(=O)C2CCCN2C(=O)C(Cc2ccccc2)NC(=O)C(CC(C)C)NC(=O)C(CCCN)NC(=O)C(C(C)C)NC(=O)C2CCCN2C(=O)C(Cc2ccccc2)NC1=O` (stereo unspecified) (cyclo(FPV[Orn]LFPV[Orn]L); configuration not given here), the Potency is 4.55 µM (active) in experiment [1]; 12.6 µM (active) in experiment [2]; 0.0011 µM (active) in the experiment with CP215; 0.004 µM (active) in the experiment with CP256; 0.0009 µM (active) with CP260; 0.0003 µM (active) in the experiment on ICS. Further, the Potency in the experiment on W2 was 0.0002 µM (active).

As to `CCC(C)C1NC(=O)C(CCNCS(=O)(=O)O)NC(=O)C(NC(=O)C(CCNCS(=O)(=O)O)NC(=O)C(NC(=O)C(CCNCS(=O)(=O)O)NC(=O)CCCCC(C)C)C(C)O)CCNC(=O)C(C(C)O)NC(=O)C(CCNCS(=O)(=O)O)NC(=O)C(CCNCS(=O)(=O)O)NC(=O)C(C(C)CC)NC1=O` (stereo unspecified) ({Heptanoyl(6-Me)}-[ξDab(CH2SO3H)]T[ξDab(CH2SO3H)][Dab][ξDab(CH2SO3H)]II[ξDab(CH2SO3H)][ξDab(CH2SO3H)]T; lactam 4-C; configuration not given here), in experiment [3], the molecule was called inactive. The Potency result (in experiment [1]; in experiment [2]; with DIV14; with DIV17; in the experiment with ICS; in the experiment on W2) was “inactive” throughout.

The values above are taken from PubChem BioAssay (NCATS).
